# According to the supplement of paper PMC12282887:
# ± gives the standard deviation of the averaged measurements.
# Experiments:
# Assay in all cases: promoter activity interaction Z-score (Lux/OD deviation from empty-vector control); higher = stronger promoter induction by the compound
# [1] = test system: E. coli BW25113 acrABp lux reporter
# Outline: (§1)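 E. coli BW25113, as wild type or one of three single-gene deletion strains, carried low-copy luxCDABE promoter reporters and grew in 40 µl LB Lennox in 384-well plates at 37°C, with OD600 and luminescence read every 30 min for 12 h. Each compound was run at four 1:2 dilutions in biological duplicates, integration spanned 0–8 h for wild type and 1–9 h for deletion strains, and wells under 10% of the median growth value were dropped. The score is the Z-transformed residual of growth-normalised luminescence fitted against a control.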
# [2] = test system: E. coli BW25113 micFp lux reporter
# Outline: as §1
# [3] = test system: E. coli BW25113 ompFp lux reporter
# Outline: as §1
# [4] = test system: E. coli BW25113 robp lux reporter
# Outline: as §1
# [5] = test system: E. coli BW25113 soxSp lux reporter
# Outline: as §1
# [6] = test system: E. coli BW25113 tolCp lux reporter
# Outline: as §1
# [7] = 22.7 µg/ml, genetic background: wild type
# [8] = 22.7 µg/ml, genetic background: ΔmarA
# [9] = 22.7 µg/ml, genetic background: Δrob
# [10] = 22.7 µg/ml, genetic background: ΔsoxS
# [11] = 45.3 µg/ml, genetic background: wild type
# [12] = 45.3 µg/ml, genetic background: ΔmarA
# [13] = 45.3 µg/ml, genetic background: Δrob
# [14] = 45.3 µg/ml, genetic background: ΔsoxS
# [15] = 90.6 µg/ml, genetic background: wild type
# [16] = 90.6 µg/ml, genetic background: ΔmarA
# [17] = 90.6 µg/ml, genetic background: Δrob
# [18] = 90.6 µg/ml, genetic background: ΔsoxS
# [19] = 181.2 µg/ml, genetic background: wild type
# [20] = 181.2 µg/ml, genetic background: ΔmarA
# [21] = 181.2 µg/ml, genetic background: Δrob
# [22] = 181.2 µg/ml, genetic background: ΔsoxS
compound,measurement,setting,value
C[C@]12CCC(=O)C=C1CC[C@@H]1[C@@H]2[C@@H](O)C[C@@]2(C)[C@H]1CC[C@]2(O)C(=O)CO [Hydrocortisone],promoter activity interaction Z-score,[1]; [7],0.0762 ± 0.23
same,promoter activity interaction Z-score,[1]; [8],1.29 ± 0.12
same,promoter activity interaction Z-score,[1]; [9],0.155 ± 0.043
same,promoter activity interaction Z-score,[1]; [10],-0.247 ± 0.36
same,promoter activity interaction Z-score,[1]; [11],-0.118 ± 0.13
same,promoter activity interaction Z-score,[1]; [12],-0.299 ± 0.39
same,promoter activity interaction Z-score,[1]; [13],-0.0995 ± 0.075
same,promoter activity interaction Z-score,[1]; [14],-0.18 ± 0.021
same,promoter activity interaction Z-score,[1]; [15],-0.0327 ± 0.25
same,promoter activity interaction Z-score,[1]; [16],0.944 ± 0.81
same,promoter activity interaction Z-score,[1]; [17],-0.203 ± 0.1
same,promoter activity interaction Z-score,[1]; [18],-0.563 ± 0.76
same,promoter activity interaction Z-score,[1]; [19],-0.103 ± 0.25
same,promoter activity interaction Z-score,[1]; [20],0.322 ± 0.17
same,promoter activity interaction Z-score,[1]; [21],-0.0446 ± 0.063
same,promoter activity interaction Z-score,[1]; [22],-0.63 ± 0.4
same,promoter activity interaction Z-score,[2]; [7],-0.121 ± 0.17
same,promoter activity interaction Z-score,[2]; [8],-0.0598 ± 0.096
same,promoter activity interaction Z-score,[2]; [9],0.0274 ± 0.19
same,promoter activity interaction Z-score,[2]; [10],-0.338 ± 0.18
same,promoter activity interaction Z-score,[2]; [11],-0.199 ± 0.022
same,promoter activity interaction Z-score,[2]; [12],-0.00993 ± 0.17
same,promoter activity interaction Z-score,[2]; [13],-0.112 ± 0.071
same,promoter activity interaction Z-score,[2]; [14],-0.292 ± 0.17
same,promoter activity interaction Z-score,[2]; [15],-0.0486 ± 0.33
same,promoter activity interaction Z-score,[2]; [16],0.0152 ± 0.072
same,promoter activity interaction Z-score,[2]; [17],-0.0859 ± 0.072
same,promoter activity interaction Z-score,[2]; [18],-0.443 ± 0.012
same,promoter activity interaction Z-score,[2]; [19],-0.162 ± 0.41
same,promoter activity interaction Z-score,[2]; [20],0.0829 ± 0.11
same,promoter activity interaction Z-score,[2]; [21],0.0154 ± 0.043
same,promoter activity interaction Z-score,[2]; [22],-0.487 ± 0.11
same,promoter activity interaction Z-score,[3]; [7],-0.318 ± 0.33
same,promoter activity interaction Z-score,[3]; [8],-1.05 ± 0.19
same,promoter activity interaction Z-score,[3]; [9],-0.188 ± 0.34
same,promoter activity interaction Z-score,[3]; [10],-0.146 ± 0.36
same,promoter activity interaction Z-score,[3]; [11],-0.51 ± 0.41
same,promoter activity interaction Z-score,[3]; [12],-0.8954 ± 0.0059
same,promoter activity interaction Z-score,[3]; [13],-0.15 ± 0.053
same,promoter activity interaction Z-score,[3]; [14],-0.152 ± 0.059
same,promoter activity interaction Z-score,[3]; [15],-0.587 ± 0.064
same,promoter activity interaction Z-score,[3]; [16],-0.994 ± 0.16
same,promoter activity interaction Z-score,[3]; [17],-0.657 ± 0.24
same,promoter activity interaction Z-score,[3]; [18],-1.03 ± 0.14
same,promoter activity interaction Z-score,[3]; [19],-0.507 ± 0.061
same,promoter activity interaction Z-score,[3]; [20],-0.698 ± 0.09
same,promoter activity interaction Z-score,[3]; [21],-0.507 ± 0.34
same,promoter activity interaction Z-score,[3]; [22],-0.928 ± 0.4
same,promoter activity interaction Z-score,[4]; [7],0.0773 ± 1.2
same,promoter activity interaction Z-score,[4]; [8],0.0463 ± 0.066
same,promoter activity interaction Z-score,[4]; [9],0.694 ± 1.1
same,promoter activity interaction Z-score,[4]; [10],-0.236 ± 0.064
same,promoter activity interaction Z-score,[4]; [11],-0.333 ± 0.93
same,promoter activity interaction Z-score,[4]; [12],0.247 ± 0.23
same,promoter activity interaction Z-score,[4]; [13],0.312 ± 0.14
same,promoter activity interaction Z-score,[4]; [14],0.174 ± 0.55
same,promoter activity interaction Z-score,[4]; [15],-0.0645 ± 0.73
same,promoter activity interaction Z-score,[4]; [16],-0.315 ± 0.028
same,promoter activity interaction Z-score,[4]; [17],0.1 ± 1.2
same,promoter activity interaction Z-score,[4]; [18],-0.777 ± 0.35
same,promoter activity interaction Z-score,[4]; [19],-0.438 ± 0.64
same,promoter activity interaction Z-score,[4]; [20],-0.167 ± 0.27
same,promoter activity interaction Z-score,[4]; [21],0.558 ± 0.36
same,promoter activity interaction Z-score,[4]; [22],0.106 ± 1
same,promoter activity interaction Z-score,[5]; [7],0.274 ± 0.098
same,promoter activity interaction Z-score,[5]; [8],-0.206 ± 0.075
same,promoter activity interaction Z-score,[5]; [9],0.0559 ± 0.11
same,promoter activity interaction Z-score,[5]; [10],-0.266 ± 0.045
same,promoter activity interaction Z-score,[5]; [11],0.0799 ± 0.065
same,promoter activity interaction Z-score,[5]; [12],-0.198 ± 0.084
same,promoter activity interaction Z-score,[5]; [13],0.0141 ± 0.1
same,promoter activity interaction Z-score,[5]; [14],-0.247 ± 0.054
same,promoter activity interaction Z-score,[5]; [15],-0.0463 ± 0.13
same,promoter activity interaction Z-score,[5]; [16],-0.321 ± 0.095
same,promoter activity interaction Z-score,[5]; [17],-0.185 ± 0.0079
same,promoter activity interaction Z-score,[5]; [18],-0.58 ± 0.1
same,promoter activity interaction Z-score,[5]; [19],-0.0782 ± 0.16
same,promoter activity interaction Z-score,[5]; [20],-0.3408 ± 0.003
same,promoter activity interaction Z-score,[5]; [21],-0.284 ± 0.044
same,promoter activity interaction Z-score,[5]; [22],-0.743 ± 0.29
same,promoter activity interaction Z-score,[6]; [7],0.184 ± 0.076
same,promoter activity interaction Z-score,[6]; [8],0.724 ± 1.1
same,promoter activity interaction Z-score,[6]; [9],0.231 ± 1.1
same,promoter activity interaction Z-score,[6]; [10],-0.0445 ± 0.42
same,promoter activity interaction Z-score,[6]; [11],-0.258 ± 0.085
same,promoter activity interaction Z-score,[6]; [12],0.509 ± 1.2
same,promoter activity interaction Z-score,[6]; [13],0.65 ± 0.86
same,promoter activity interaction Z-score,[6]; [14],-1.3 ± 0.73
same,promoter activity interaction Z-score,[6]; [15],0.153 ± 0.86
same,promoter activity interaction Z-score,[6]; [16],0.621 ± 0.97
same,promoter activity interaction Z-score,[6]; [17],0.0433 ± 0.14
same,promoter activity interaction Z-score,[6]; [18],-0.413 ± 0.29
same,promoter activity interaction Z-score,[6]; [19],-0.363 ± 0.23
same,promoter activity interaction Z-score,[6]; [20],0.0951 ± 0.92
same,promoter activity interaction Z-score,[6]; [21],0.261 ± 1.6
same,promoter activity interaction Z-score,[6]; [22],0.18 ± 0.34
